# Results taken from ChEMBL document CHEMBL1961873, “Compounds: GSK PKIS; Assays: Nanosyn kinase panel” (2012).
# How the values were obtained:
# [1] = test system: Tyrosine-protein kinase ABL1 (Homo sapiens), P00519 [T315I]; settings: at 1 µM
# [2] = test system: Tyrosine-protein kinase ABL1 (Homo sapiens), P00519 [Y253F]; settings: at 0.1 µM
# [3] = test system: Tyrosine-protein kinase ABL1 (Homo sapiens), P00519 [Y253F]; settings: at 1 µM
# [4] = target: Tyrosine-protein kinase ABL1 (Homo sapiens) (UniProt P00519); settings: at 0.1 µM
# [5] = target: Tyrosine-protein kinase ABL1 (Homo sapiens) (UniProt P00519); settings: at 1 µM
# [6] = target: ALK tyrosine kinase receptor (Homo sapiens) (UniProt Q9UM73); settings: at 0.1 µM
# Chain of ALK tyrosine kinase receptor (Homo sapiens) (Q9UM73 19-1620 limits assumed): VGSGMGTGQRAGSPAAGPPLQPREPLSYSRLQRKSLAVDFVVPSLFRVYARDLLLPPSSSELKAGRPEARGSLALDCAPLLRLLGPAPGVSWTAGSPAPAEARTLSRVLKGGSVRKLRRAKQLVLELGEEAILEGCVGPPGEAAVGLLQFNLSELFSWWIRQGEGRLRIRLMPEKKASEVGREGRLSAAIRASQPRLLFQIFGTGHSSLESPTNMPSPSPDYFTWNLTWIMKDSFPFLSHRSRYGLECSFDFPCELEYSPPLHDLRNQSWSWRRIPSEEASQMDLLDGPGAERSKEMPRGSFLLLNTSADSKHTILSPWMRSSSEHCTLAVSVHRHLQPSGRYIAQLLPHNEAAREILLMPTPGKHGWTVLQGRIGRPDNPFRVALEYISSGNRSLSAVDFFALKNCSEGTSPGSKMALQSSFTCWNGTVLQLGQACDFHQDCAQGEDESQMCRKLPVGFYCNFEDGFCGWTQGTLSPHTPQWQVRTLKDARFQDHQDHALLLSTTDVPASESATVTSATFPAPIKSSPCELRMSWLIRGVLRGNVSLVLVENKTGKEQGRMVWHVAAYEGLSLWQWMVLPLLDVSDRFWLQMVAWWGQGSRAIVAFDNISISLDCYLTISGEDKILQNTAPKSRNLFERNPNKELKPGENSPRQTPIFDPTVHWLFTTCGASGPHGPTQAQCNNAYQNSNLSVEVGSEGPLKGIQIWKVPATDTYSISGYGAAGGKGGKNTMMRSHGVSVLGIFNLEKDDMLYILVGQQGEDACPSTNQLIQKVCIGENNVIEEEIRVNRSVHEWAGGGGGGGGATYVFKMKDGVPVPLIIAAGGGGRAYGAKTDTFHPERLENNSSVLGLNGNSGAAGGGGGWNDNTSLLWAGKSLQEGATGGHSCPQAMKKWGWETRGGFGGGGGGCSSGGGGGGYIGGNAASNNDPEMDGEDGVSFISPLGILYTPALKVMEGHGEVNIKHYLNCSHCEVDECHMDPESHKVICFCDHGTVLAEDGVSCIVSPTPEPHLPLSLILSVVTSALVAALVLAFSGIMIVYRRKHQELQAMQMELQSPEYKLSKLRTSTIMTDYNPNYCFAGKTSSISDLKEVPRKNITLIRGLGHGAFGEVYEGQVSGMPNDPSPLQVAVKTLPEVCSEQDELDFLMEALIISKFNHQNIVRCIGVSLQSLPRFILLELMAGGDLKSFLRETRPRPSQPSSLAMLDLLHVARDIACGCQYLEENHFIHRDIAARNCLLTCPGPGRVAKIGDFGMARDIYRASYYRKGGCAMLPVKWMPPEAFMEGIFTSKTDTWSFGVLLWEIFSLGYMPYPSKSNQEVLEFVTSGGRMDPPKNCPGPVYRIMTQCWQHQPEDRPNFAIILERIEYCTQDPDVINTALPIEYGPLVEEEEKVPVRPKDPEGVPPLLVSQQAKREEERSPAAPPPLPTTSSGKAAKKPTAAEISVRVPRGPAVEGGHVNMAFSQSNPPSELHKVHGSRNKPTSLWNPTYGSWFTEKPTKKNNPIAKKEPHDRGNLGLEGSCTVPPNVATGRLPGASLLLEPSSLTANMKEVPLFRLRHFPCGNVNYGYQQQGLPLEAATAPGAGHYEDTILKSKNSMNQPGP
# [7] = target: ALK tyrosine kinase receptor (Homo sapiens) (UniProt Q9UM73); settings: at 1 µM
# [8] = target: Tyrosine-protein kinase ABL2 (Homo sapiens) (UniProt P42684); settings: at 0.1 µM
# Chain of Tyrosine-protein kinase ABL2 (Homo sapiens) (P42684 whole entry): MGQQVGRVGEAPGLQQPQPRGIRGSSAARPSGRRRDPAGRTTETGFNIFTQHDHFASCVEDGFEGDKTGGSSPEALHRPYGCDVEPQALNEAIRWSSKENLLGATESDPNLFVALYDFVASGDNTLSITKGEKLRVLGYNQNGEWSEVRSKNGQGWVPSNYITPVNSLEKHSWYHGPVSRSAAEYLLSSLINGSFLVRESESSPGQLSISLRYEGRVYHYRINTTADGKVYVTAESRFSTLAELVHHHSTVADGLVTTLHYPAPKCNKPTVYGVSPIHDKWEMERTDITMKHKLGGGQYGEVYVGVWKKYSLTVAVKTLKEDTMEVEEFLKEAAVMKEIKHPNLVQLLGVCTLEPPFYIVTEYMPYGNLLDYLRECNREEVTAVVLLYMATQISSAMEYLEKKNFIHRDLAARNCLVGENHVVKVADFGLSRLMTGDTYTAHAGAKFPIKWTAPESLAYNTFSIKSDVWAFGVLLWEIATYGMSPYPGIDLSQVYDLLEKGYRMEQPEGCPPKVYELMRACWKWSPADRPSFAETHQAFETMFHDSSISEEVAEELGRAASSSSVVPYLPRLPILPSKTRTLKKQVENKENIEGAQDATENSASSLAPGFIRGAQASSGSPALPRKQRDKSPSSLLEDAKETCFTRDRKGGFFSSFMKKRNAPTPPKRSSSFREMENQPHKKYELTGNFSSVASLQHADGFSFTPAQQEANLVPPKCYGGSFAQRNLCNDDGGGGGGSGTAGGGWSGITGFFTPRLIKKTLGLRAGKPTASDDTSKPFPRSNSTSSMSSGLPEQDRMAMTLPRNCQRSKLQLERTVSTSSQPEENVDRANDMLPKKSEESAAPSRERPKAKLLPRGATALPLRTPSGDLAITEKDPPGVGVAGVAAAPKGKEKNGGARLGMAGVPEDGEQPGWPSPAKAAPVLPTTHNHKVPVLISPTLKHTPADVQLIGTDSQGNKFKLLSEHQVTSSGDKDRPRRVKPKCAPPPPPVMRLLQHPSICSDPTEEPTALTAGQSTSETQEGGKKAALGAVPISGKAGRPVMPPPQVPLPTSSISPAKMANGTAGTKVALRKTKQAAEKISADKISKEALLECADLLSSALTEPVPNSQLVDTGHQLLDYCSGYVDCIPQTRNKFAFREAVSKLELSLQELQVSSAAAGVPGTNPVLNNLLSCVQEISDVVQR
# [9] = target: Tyrosine-protein kinase ABL2 (Homo sapiens) (UniProt P42684); settings: at 1 µM
# [10] = target: Tyrosine-protein kinase receptor UFO (Homo sapiens) (UniProt P30530); settings: at 0.1 µM
# [11] = target: Tyrosine-protein kinase receptor UFO (Homo sapiens) (UniProt P30530); settings: at 1 µM
# [12] = target: Tyrosine-protein kinase Blk (Homo sapiens) (UniProt P51451); settings: at 0.1 µM
# Chain of Tyrosine-protein kinase Blk (Homo sapiens) (P51451 2-505 limits assumed): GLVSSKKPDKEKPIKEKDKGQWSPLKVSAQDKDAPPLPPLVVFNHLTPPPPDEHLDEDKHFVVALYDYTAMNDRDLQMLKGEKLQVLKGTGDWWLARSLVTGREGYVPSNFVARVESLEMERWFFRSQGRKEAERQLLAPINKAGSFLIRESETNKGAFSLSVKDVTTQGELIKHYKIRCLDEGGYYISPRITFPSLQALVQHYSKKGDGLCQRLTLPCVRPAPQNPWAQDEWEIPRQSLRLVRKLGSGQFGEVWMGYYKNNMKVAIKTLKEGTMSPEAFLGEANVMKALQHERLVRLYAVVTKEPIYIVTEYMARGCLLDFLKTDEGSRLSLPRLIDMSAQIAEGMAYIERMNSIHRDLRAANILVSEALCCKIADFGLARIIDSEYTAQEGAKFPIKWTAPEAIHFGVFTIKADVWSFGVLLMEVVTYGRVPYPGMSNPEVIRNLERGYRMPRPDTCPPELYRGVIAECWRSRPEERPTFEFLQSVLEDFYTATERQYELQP
# [13] = target: Tyrosine-protein kinase Blk (Homo sapiens) (UniProt P51451); settings: at 1 µM
# [14] = target: T1, Cytoplasmic tyrosine-protein kinase BMX (Homo sapiens) (UniProt P51813); settings: at 0.1 µM
# T1 sequence (whole entry): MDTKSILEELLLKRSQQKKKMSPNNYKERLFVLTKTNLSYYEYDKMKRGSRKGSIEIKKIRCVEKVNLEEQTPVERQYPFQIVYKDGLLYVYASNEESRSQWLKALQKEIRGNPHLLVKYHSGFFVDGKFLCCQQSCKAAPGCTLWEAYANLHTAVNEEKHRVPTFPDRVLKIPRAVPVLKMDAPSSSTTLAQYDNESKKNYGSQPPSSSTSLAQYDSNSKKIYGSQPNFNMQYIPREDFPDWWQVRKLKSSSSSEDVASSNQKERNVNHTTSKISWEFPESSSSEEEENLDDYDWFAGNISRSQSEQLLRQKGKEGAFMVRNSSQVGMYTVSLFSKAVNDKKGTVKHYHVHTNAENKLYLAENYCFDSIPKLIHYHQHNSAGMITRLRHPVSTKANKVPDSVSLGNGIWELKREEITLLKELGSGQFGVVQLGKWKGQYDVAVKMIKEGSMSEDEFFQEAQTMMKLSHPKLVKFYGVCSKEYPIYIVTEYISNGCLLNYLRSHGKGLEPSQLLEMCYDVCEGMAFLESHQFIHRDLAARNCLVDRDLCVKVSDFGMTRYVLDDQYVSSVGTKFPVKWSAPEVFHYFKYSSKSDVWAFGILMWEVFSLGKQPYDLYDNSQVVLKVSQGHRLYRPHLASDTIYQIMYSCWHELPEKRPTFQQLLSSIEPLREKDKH
# [15] = target: T1, Cytoplasmic tyrosine-protein kinase BMX (Homo sapiens); settings: at 1 µM
# [16] = target: Protein-tyrosine kinase 6 (Homo sapiens) (UniProt Q13882); settings: at 0.1 µM
# Chain of Protein-tyrosine kinase 6 (Homo sapiens) (Q13882 whole entry, looked up): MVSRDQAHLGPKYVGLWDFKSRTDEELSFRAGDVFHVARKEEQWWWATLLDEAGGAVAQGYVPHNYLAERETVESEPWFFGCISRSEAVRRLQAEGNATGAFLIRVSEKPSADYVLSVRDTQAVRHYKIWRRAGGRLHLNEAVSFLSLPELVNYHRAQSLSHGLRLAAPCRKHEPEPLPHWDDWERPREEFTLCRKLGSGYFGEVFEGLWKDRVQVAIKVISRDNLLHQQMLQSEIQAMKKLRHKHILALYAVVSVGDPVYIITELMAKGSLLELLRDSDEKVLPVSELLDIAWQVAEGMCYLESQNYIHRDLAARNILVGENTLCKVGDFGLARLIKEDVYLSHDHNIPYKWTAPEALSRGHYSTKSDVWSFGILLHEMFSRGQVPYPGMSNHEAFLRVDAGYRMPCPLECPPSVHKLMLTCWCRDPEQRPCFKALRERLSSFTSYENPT
# [17] = target: Protein-tyrosine kinase 6 (Homo sapiens) (UniProt Q13882); settings: at 1 µM
# [18] = target: Tyrosine-protein kinase BTK (Homo sapiens) (UniProt Q06187); settings: at 0.1 µM
# Chain of Tyrosine-protein kinase BTK (Homo sapiens) (Q06187 whole entry): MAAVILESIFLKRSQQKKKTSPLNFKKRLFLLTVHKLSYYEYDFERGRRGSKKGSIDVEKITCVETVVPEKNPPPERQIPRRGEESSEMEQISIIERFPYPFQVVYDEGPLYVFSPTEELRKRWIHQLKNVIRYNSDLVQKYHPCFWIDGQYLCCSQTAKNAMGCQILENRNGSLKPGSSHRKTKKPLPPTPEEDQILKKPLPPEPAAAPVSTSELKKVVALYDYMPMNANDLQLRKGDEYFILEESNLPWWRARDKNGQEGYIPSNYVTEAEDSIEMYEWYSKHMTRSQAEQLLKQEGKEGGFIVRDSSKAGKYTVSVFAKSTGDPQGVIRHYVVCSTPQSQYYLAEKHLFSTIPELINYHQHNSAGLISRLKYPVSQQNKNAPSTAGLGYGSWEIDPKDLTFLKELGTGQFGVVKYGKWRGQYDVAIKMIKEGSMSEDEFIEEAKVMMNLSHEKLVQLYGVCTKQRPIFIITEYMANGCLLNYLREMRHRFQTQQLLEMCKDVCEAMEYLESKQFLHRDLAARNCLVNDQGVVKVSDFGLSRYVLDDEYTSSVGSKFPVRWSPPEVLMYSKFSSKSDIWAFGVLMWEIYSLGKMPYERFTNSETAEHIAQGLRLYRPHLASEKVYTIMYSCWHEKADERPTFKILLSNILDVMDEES
# [19] = target: Tyrosine-protein kinase BTK (Homo sapiens) (UniProt Q06187); settings: at 1 µM
# [20] = target: Tyrosine-protein kinase CSK (Homo sapiens) (UniProt P41240); settings: at 0.1 µM;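 also: value given is the averaged percent inhibition of CSK kinase activity, from the GSK PKIS kinase inhibitor set screening panel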
# Chain of Tyrosine-protein kinase CSK (Homo sapiens) (P41240 2-450 limits assumed): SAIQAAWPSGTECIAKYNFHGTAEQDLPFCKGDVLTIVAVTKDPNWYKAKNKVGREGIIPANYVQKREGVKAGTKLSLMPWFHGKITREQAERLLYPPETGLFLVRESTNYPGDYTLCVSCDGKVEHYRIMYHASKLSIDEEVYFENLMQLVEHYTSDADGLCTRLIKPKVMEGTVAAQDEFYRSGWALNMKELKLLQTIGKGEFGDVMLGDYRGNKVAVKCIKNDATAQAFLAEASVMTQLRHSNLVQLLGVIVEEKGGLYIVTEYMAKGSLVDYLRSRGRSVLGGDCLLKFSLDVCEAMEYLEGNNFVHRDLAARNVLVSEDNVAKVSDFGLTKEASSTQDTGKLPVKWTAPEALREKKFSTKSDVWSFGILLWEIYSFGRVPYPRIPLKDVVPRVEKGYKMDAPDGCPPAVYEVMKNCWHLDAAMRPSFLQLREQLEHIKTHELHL
Structure (SMILES),inhibition [1] [%],inhibition [2] [%],inhibition [3] [%],inhibition [4] [%],inhibition [5] [%],inhibition [6] [%],inhibition [7] [%],inhibition [8] [%],inhibition [9] [%],inhibition [10] [%],inhibition [11] [%],inhibition [12] [%],inhibition [13] [%],inhibition [14] [%],inhibition [15] [%],inhibition [16] [%],inhibition [17] [%],inhibition [18] [%],inhibition [19] [%],inhibition [20] [%]
NC(=O)c1cc(-c2ccncc2)cc(-c2ccccc2)c1N,3.04,8.23,40.8,7.61,40.2,3.8,5.19,6.19,54.2,-7.51,-6.8,3.86,17.5,11.8,49.6,5.89,36.9,1.6,11.8,5.98
CCN(CC)Cc1ccc(Nc2nccc(-c3cnn4ncccc34)n2)cc1,47.4,8.38,39.5,6.1,29.5,2.57,24.4,1.47,22.2,-3.64,16.3,-0.3,1.7,2.63,10.8,3.93,15.7,-3.74,-0.83,1.79
COc1cc(C)c(N(C)C(=O)CN(C)C)cc1Nc1nc(Nc2cccc(F)c2C(N)=O)c2cc[nH]c2n1,-0.05,2.02,1.33,0.32,0.22,22.4,69.9,-2.32,-3.83,-0.45,3.71,-3.28,-1.84,-1.82,2.46,0.54,1.53,-1.73,-2.02,1.1
O=C(Nc1ccc(Oc2ccc3[nH]c(NC(=O)c4ccccc4)nc3c2)cc1)Nc1cc(C(F)(F)F)ccc1F,83,10.8,51.8,16.2,62.3,3.09,6.42,25.1,65.9,-3.01,19.2,2.56,4.59,1.13,2.54,3.52,8.39,0.7,3.03,2.64
Cc1ccc(C(=O)NC(C)C)cc1-c1ccc(C(=O)NCC2CC2)cc1,0.58,-2.81,-0.96,0.14,1.26,-4.4,-3.45,-2.09,-0.41,2.35,4.77,-1.25,-1.6,-4.33,-4.09,-3.3,-4.09,-0.46,-1.32,-7.18
N#Cc1ccc(Oc2nccc(-c3c(-c4ccc(F)cc4)ncn3C3CCNCC3)n2)cc1,5.17,2.11,5.93,3.72,5.42,3.58,5.33,1.9,6.94,-5.46,-3.22,2.21,3.73,3.25,4.26,4.1,4.81,-1.09,0.54,0.79
COc1cc(Nc2ncc(-c3ccccc3)o2)cc(OC)c1OC,22.3,16.7,69.2,7.54,52.3,-2.74,-0.68,9.54,52.1,-0.73,-1.68,4.17,41.1,2.78,8.49,0.16,4.16,-0.88,0.25,-1.07
FC(F)(F)c1cccc(Nc2nccc(-c3cnn4nc(-c5ccccc5)ccc34)n2)c1,1.88,-1.1,3.96,-0.03,5.59,1.89,1.6,3.3,3.79,-3.39,-4.33,0.07,-0.26,1.76,0.63,-1.81,2.26,0.03,-0.49,4.19
COc1cc2ncn(-c3cc(OCCc4ccccc4)c(C(N)=O)s3)c2cc1OC,8.39,3.32,9.56,2.3,13.7,1.95,5.89,2.26,8.26,-5.54,-2.35,1.59,6.17,-0.54,3.43,-0.83,4.33,1.12,0.02,2.97
NC(=O)Cc1ccccc1Oc1nccc(-c2c(-c3ccc(F)cc3)ncn2C2CCNCC2)n1,-0.82,1.75,1.1,2.7,5.08,4.05,8.13,2.21,2.93,-5.91,1.68,1.46,2.66,7.68,3.56,2.9,1.21,1.29,0.76,0.51
Nc1nccc(-c2c(-c3ccc(F)cc3)ncn2C2CCC(O)CC2)n1 (stereo not given),42.7,1.83,24.4,1.2,36.8,-2.24,2.88,0.37,30.3,2.47,6.29,0.25,5.98,-2.32,3.78,1.95,14,-0.78,1.08,-1.06
Clc1ccc(CNc2nccc(-c3cnn4ncccc34)n2)cc1,2.99,2.53,4.96,1.08,8.86,-0.45,3.1,3.17,7.59,1.22,2.45,1.31,3.34,-1.56,2.62,0.74,3.52,0.65,1.7,3.92
c1ccc(Oc2ccc(Nc3ncc(-c4ccccc4)o3)cc2)cc1,1.01,1.56,3.65,2.29,7.18,0.41,2.22,1.49,1.49,-1.17,-0.31,1.93,2.96,-4.27,1.54,-5.64,-0.31,-0.86,0.56,4.92
